Data published in PubChem BioAssay (EPA / NIEHS).
Results filed as inconclusive are left out. Calls of active or inactive are those of the source. The calls were made as follows, unless noted: active = hit-call score of the fitted dose curve at least 0.9, where 1 is the maximum; inactive = score below 0.9.

Assays:
[1] = CCTE_Shafer_MEA_dev_per_burst_interspike_interval: CCTE's Neural Network Formation Assay for Burst Interspike Interval, Shafer Lab (AID 2284044);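 also: mean spike spacing inside bursts as AUC over recordings on days 5 7 9 12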
Procedure, shortened: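 Spontaneous activity of maturing rat cortical networks is recorded on DIV 5, 7, 9 and 12 under chronic compound exposure beginning at plating. Endpoint: burst interspike interval well-mean, collapsed into trapezoidal AUC and fitted in the negative direction relative to DMSO.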

[2] = CCTE_Shafer_MEA_dev_burst_duration_mean: CCTE's Neural Network Formation Assay for Mean Burst Duration, Shafer Lab (AID 2284045)
Procedure, shortened: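 Rat cortical cultures, 1.5 x 10^5 cells/well with laminin drop; continuous dosing days 0–12, media plus treatment refreshed DIV 5, 9. AxIS adaptive spike detection; mean single-electrode burst duration, AUC over four recordings, negative direction vs DMSO.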

[3] = CCTE_Shafer_MEA_dev_interburst_interval_mean: CCTE's Neural Network Formation Assay for Mean Interburst Interval, Shafer Lab (AID 2284046);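 also: well-mean interburst interval of bursting electrodes as AUC over four recording days; curve fitted for decrease in interburst interval relative to DMSO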
Procedure, shortened: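 Rat cortical neurons, 1.5 x 10^5 cells/well, 48-well MEA; compound from day 0 through DIV 12, media and treatment renewed DIV 5/9. Recordings DIV 5, 7, 9, 12; well-mean interburst interval → trapezoidal AUC, loss direction vs DMSO.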

[4] = CCTE_Shafer_MEA_dev_inter_network_spike_interval_mean: CCTE's Neural Network Formation Assay for Mean Inter-network Spike Interval, Shafer Lab (AID 2284047)
Procedure, shortened: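 Primary rat cortical neurons on PEI-coated 48-well MEAs (16 electrodes/well) were exposed from plating day 0 to DIV 12, with dosing renewed at DIV 5 and 9. Recordings at DIV 5, 7, 9, 12 were collapsed by trapezoidal AUC, loss-of-signal fit vs DMSO.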

[5] = CCTE_Shafer_MEA_dev_network_spike_number: CCTE's Neural Network Formation Assay for Number of Network Spikes, Shafer Lab (AID 2284048);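 also: synchronized bursts across electrodes counted on days 5 7 9 12 and integrated as AUC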
Procedure, shortened: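 Rat cortical primary cultures on 48-well MEA (16 electrodes/well); continuous exposure DIV 0–12, full medium and treatment exchange DIV 5, 9. Readout: network spike count, AxIS adaptive detection, recordings DIV 5/7/9/12 collapsed to AUC; loss-of-signal fit, DMSO baseline.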

[6] = CCTE_Shafer_MEA_dev_network_spike_peak: CCTE's Neural Network Formation Assay for Mean Number of Electrodes in Network Spike, Shafer Lab (AID 2284049)
Procedure, shortened: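 Network-spike peak electrode count from recordings on days 5, 7, 9 and 12 was combined as trapezoidal area under the curve. Rat cortical cultures were treated continuously from plating, with compound renewed at each feed (DIV 5, 9); fits versus DMSO.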

[7] = CCTE_Shafer_MEA_dev_spike_duration_mean: CCTE's Neural Network Formation Assay for Mean Spike Duration, Shafer Lab (AID 2284051);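 also: mean network spike duration pooled as area under curve over DIV 5 to 12 recordings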
Procedure, shortened: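 Rat cortical primary cultures, 48-well MEA (16 electrodes/well); compound from plating, renewed DIV 5, 9. Network spike duration (AxIS adaptive detector) recorded DIV 5/7/9/12, combined as trapezoidal AUC; loss direction vs DMSO.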

[8] = CCTE_Shafer_MEA_dev_network_spike_duration_std: CCTE's Neural Network Formation Assay for Standard Deviation of Network Spike Duration, Shafer Lab (AID 2284052);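 also: area under curve of spike duration SD across recording days 5 to 12; hits are decreases in network spike duration SD versus DMSO vehicle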
Procedure, shortened: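 Rat cortical cultures, 1.5 x 10^5 cells/well, exposed continuously from plating to DIV 12 with media/compound renewal at DIV 5, 9. Spontaneous activity recorded DIV 5/7/9/12, AxIS adaptive spike detector; AUC across days; negative direction vs DMSO.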

[9] = CCTE_Shafer_MEA_dev_per_network_spike_spike_number_mean: CCTE's Neural Network Formation Assay for Mean Number of Spikes in a Network Spike, Shafer Lab (AID 2284053)
Procedure, shortened: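 Rat cortical primary cultures on 48-well MEA; compound from day 0, re-dosed with full media change DIV 5, 9. Recorded DIV 5, 7, 9, 12; spikes in 0.05 s window at network-spike peak ÷ total network spikes; AUC; loss vs DMSO.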

[10] = CCTE_Shafer_MEA_dev_per_network_spike_spike_percent: CCTE's Neural Network Formation Assay for Percent of Spikes in a Network Spike, Shafer Lab (AID 2284054)
Procedure, shortened: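 Read-out: percent of spikes falling in a 0.05 s window at network-spike peak, from spontaneous MEA recordings on days 5, 7, 9 and 12; trapezoidal AUC; loss of signal versus DMSO. Rat cortical cultures, compound present throughout.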

[11] = CCTE_Shafer_MEA_dev_AB: CCTE's Alamar Blue Assay for Cytotoxicity in the Neural Network Formation Assay, Shafer Lab (AID 2284083; active = hit-call score of the fitted dose curve at least 0.9, where 1 is the maximum;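 also: resazurin reduction fluorescence as viability of cultured neurons; twelve days of exposure from plating with re-dosing on DIV 5 and 9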)
Procedure, shortened: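 Rat cortical primary cultures, 1.5 x 10^5 cells/well on MEA; continuous compound exposure over 12 days of network development, re-dosed with full medium change DIV 5 and 9. Alamar Blue fluorescence; loss of signal = cytotoxicity vs DMSO baseline.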

[12] = CCTE_Shafer_MEA_dev_correlation_coefficient_mean: CCTE's Neural Network Formation Assay for Mean Correlation Coefficient, Shafer Lab (AID 2284093)
Procedure, shortened: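 Rat cortical cultures, 1.5 x 10^5 cells/well, dosed from day 0 for 12 days. Spontaneous spikes recorded DIV 5/7/9/12; electrode-pair correlation coefficients averaged, AUC taken. Fit in loss direction vs DMSO.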

[13] = CCTE_Shafer_MEA_acute_AB: CCTE's Alamar Blue Assay for Cytotoxicity in the Neural Acute Assay, Shafer Lab (AID 2284069; active = hit-call score of the fitted dose curve at least 0.9, where 1 is the maximum;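 also: active compounds lower the viability signal compared with DMSO wells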)
Procedure, shortened: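 Read-out: resazurin fluorescence (ex 544, em 590 nm) after CTB reagent at 1:6 dilution in fresh media. Cells: primary rat cortical neuron networks, DIV 13 or 15, chemically exposed on MEA plates; DMSO as negative control/baseline.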

[14] = CCTE_Shafer_MEA_acute_LDH: CCTE's Lactate Dehydrogenase Assay for Cytotoxicity in the Neural Acute Assay, Shafer Lab (AID 2284086; active = hit-call score of the fitted dose curve at least 0.9, where 1 is the maximum;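 also: active means LDH release rises above DMSO vehicle level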)
Procedure, shortened: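 LDH absorbance at 490 nm in medium taken right after 40-min compound exposure; rat primary cortical neuron networks on MEA plates, days post-plating 13 or 15. Increase over DMSO baseline scored as cytotoxicity.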

[15] = system: DIO2 (gene 1734); assay: CCTE_GLTED_hDIO2: CCTE's human Deiodinase 2 (DIO2) Inhibition Assay, Great Lakes Toxicology and Ecology Division (GLTED) Lab (AID 2284050; active = hit-call score of the fitted dose curve at least 0.9, where 1 is the maximum)
Procedure, shortened: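 Readout: absorbance from Sandell-Kolthoff detection of free iodide released by human DIO2 during a 3 h incubation with chemical. Cell-free format, n=3; activity fitted relative to DMSO negative control.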

[16] = system: DIO3 (gene 1735); assay: CCTE_GLTED_hDIO3: CCTE's human Deiodinase 3 (DIO3) Inhibition Assay, Great Lakes Toxicology and Ecology Division (GLTED) Lab (AID 2284055; active = hit-call score of the fitted dose curve at least 0.9, where 1 is the maximum;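 also: potency is for inhibition seen as loss of released iodide signal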)
Procedure, shortened: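 hDIO3 (adenovirus-expressed) + test chemical, 3 h incubation; free iodide quantified by Sandell-Kolthoff reaction, absorbance read-out. DMSO negative control, n=3.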

[17] = CCTE_Shafer_MEA_dev_LDH: CCTE's Lactate Dehydrogenase Assay for Cytotoxicity in the Neural Network Formation Assay, Shafer Lab (AID 2284068; active = hit-call score of the fitted dose curve at least 0.9, where 1 is the maximum;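 also: exposure for twelve days from plating with re-dosing on DIV 5 and 9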)
Procedure, shortened: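 Rat cortical primary neurons, MEA culture; dosing day 0–12, full medium plus compound exchange DIV 5, 9. Read-out: LDH enzyme activity, spectrophotometric. DMSO = negative control/baseline; signal loss → cytotoxicity.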

[18] = IUF_NPC1b_proliferation_BrdU_72hr: Leibniz Research Institute for Environmental Medicine (IUF) 72-hour Neural Progenitor Cell Bromodeoxyuridine (BrdU) Proliferation Assay (NPC1b) (AID 2284207)
Procedure, shortened: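 Luminescent BrdU ELISA measured DNA synthesis during the last 16 h of a 72 h exposure of primary human neural progenitor spheres grown with EGF and FGF. Signal was fitted relative to DMSO controls.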

**Q.** What does the source list for Cc1cc(=O)[nH]c(=S)[nH]1?
**A.** outcome [1]: inactive; outcome [2]: inactive; outcome [3]: inactive; outcome [4]: inactive; outcome [5]: inactive; outcome [6]: inactive; outcome [7]: inactive; outcome [8]: inactive; outcome [9]: inactive; outcome [10]: inactive; outcome [11]: inactive; outcome [12]: inactive

**Q.** With c1cc(-c2ccncc2)ccn1 as the compound, how does the outcome [13] read?
**A.** inactive

**Q.** And the outcome [14]?
**A.** inactive

**Q.** Which outcome [15] does the source give for CCCCCCCCCCCCCO here?
**A.** inactive

**Q.** What about the AC50 [16] of the same compound?
**A.** 51.8 µM (active)

**Q.** For CC(C)(C)c1cc(O)c(C(C)(C)C)cc1O, which outcome [13] is on record?
**A.** inactive

**Q.** What about the outcome [14] of the same compound?
**A.** inactive

**Q.** With C=CCOC(=O)c1ccccc1C(=O)OCC=C as the compound, how does the outcome [13] read?
**A.** inactive

**Q.** For CCCCC(CC)COC(=O)CC(C(=O)OCC(CC)CCCC)S(=O)(=O)O (configuration not stated), which AC50 [15] is on record?
**A.** 85.1 µM (active)

**Q.** What about the AC50 [16] of the same compound?
**A.** 92.2 µM (active)

**Q.** With CC1=C(/C=C/C(C)=C/C=C/C(C)=C/CO)C(C)(C)CCC1 as the compound, how does the AC50 [15] read?
**A.** 47 µM (active)

**Q.** And the AC50 [16]?
**A.** 28.3 µM (active)

**Q.** For CC=Cc1ccc(O)c(OC)c1, which AC50 [15] is on record?
**A.** 68 µM (active)

**Q.** And the AC50 [16]?
**A.** 14.9 µM (active)

**Q.** Which outcome [13] does the source give for Cc1ccc(C)c(O)c1C here?
**A.** inactive

**Q.** For O=C(O)CCCCC(=O)O, which outcome [14] is on record?
**A.** inactive

**Q.** With NS(=O)(=O)c1cc2c(cc1Cl)NCNS2(=O)=O as the compound, how does the outcome [13] read?
**A.** inactive

**Q.** What about the outcome [14] of the same compound?
**A.** inactive

**Q.** With Nc1ccccc1N as the compound, how does the outcome [13] read?
**A.** inactive

**Q.** What about the outcome [14] of the same compound?
**A.** inactive

**Q.** With CN1CCCC1=O as the compound, how does the outcome [14] read?
**A.** inactive

**Q.** Which results are given for C=CCc1ccc(O)c(OC)c1?
**A.** outcome [1]: inactive; outcome [2]: inactive; outcome [3]: inactive; outcome [4]: inactive; outcome [5]: inactive; outcome [6]: inactive; outcome [7]: inactive; outcome [8]: inactive; outcome [9]: inactive; outcome [10]: inactive; outcome [17]: inactive; outcome [13]: inactive; outcome [11]: inactive; outcome [14]: inactive; outcome [12]: inactive

**Q.** For C[Si]1(C)O[Si](C)(C)O[Si](C)(C)O[Si](C)(C)O1, which outcome [1] is on record?
**A.** inactive

**Q.** What about the outcome [2] of the same compound?
**A.** inactive

**Q.** What about the outcome [3] of the same compound?
**A.** inactive

**Q.** And the outcome [4]?
**A.** inactive

**Q.** What about the outcome [5] of the same compound?
**A.** inactive

**Q.** And the outcome [6]?
**A.** inactive

**Q.** What about the outcome [7] of the same compound?
**A.** inactive

**Q.** What about the outcome [8] of the same compound?
**A.** inactive

**Q.** What about the outcome [9] of the same compound?
**A.** inactive

**Q.** And the outcome [10]?
**A.** inactive

**Q.** What about the outcome [14] of the same compound?
**A.** inactive

**Q.** And the outcome [12]?
**A.** inactive

**Q.** And the outcome [18]?
**A.** inactive

**Q.** With Nc1ccc2c(c1)C(=O)c1ccccc1C2=O as the compound, how does the outcome [14] read?
**A.** inactive

**Q.** Which outcome [1] does the source give for CC(C)c1ccc(C(=O)N=C(N)N)cc1S(C)(=O)=O here?
**A.** inactive

**Q.** What about the outcome [2] of the same compound?
**A.** inactive

**Q.** And the outcome [3]?
**A.** inactive

**Q.** And the outcome [4]?
**A.** inactive

**Q.** What about the outcome [5] of the same compound?
**A.** inactive

**Q.** And the outcome [6]?
**A.** inactive

**Q.** And the outcome [7]?
**A.** inactive

**Q.** What about the outcome [8] of the same compound?
**A.** inactive

**Q.** What about the outcome [9] of the same compound?
**A.** inactive

**Q.** And the outcome [10]?
**A.** inactive

**Q.** And the outcome [17]?
**A.** inactive

**Q.** What about the outcome [11] of the same compound?
**A.** inactive

**Q.** And the outcome [12]?
**A.** inactive

**Q.** For Cc1ccc2ncccc2c1, which outcome [13] is on record?
**A.** inactive

**Q.** Which outcome [13] does the source give for Cc1ccc(C(C)C)c(O)c1 here?
**A.** inactive

**Q.** Which outcome [1] does the source give for OC[C@@H](O)[C@@H](O)[C@H](O)[C@H](O)CO here?
**A.** inactive

**Q.** And the outcome [2]?
**A.** inactive

**Q.** What about the outcome [3] of the same compound?
**A.** inactive

**Q.** And the outcome [4]?
**A.** inactive

**Q.** And the outcome [5]?
**A.** inactive

**Q.** What about the outcome [6] of the same compound?
**A.** inactive

**Q.** What about the outcome [7] of the same compound?
**A.** inactive

**Q.** What about the outcome [8] of the same compound?
**A.** inactive

**Q.** What about the outcome [9] of the same compound?
**A.** inactive

**Q.** What about the outcome [10] of the same compound?
**A.** inactive

**Q.** What about the AC50 [11] of the same compound?
**A.** 0.437 µM (active)

**Q.** And the outcome [12]?
**A.** inactive

**Q.** And the outcome [18]?
**A.** inactive

**Q.** What does the source list for COc1ccc(S(=O)(=O)N2C(=O)[C@@](c3ccccc3OC)(N3C[C@H](O)C[C@H]3C(=O)N(C)C)c3cc(Cl)ccc32)c(OC)c1?
**A.** outcome [13]: inactive; outcome [14]: inactive

**Q.** With NCC1(Cc2noc(=O)[nH]2)CCCCC1 as the compound, how does the outcome [14] read?
**A.** inactive
